Reference: PubChem BioAssay AID720690 (Broad Institute, 2013)
Results with a measured potency or affinity are listed apart. A number with no mark means an inactive call.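 Rule for the calls: active = every repeat run showing a signal drop whose fitted half-maximal concentration is at most twice the top tested concentration; inconclusive = repeat runs disagree, or flat partial drop, or poor fit; inactive = the rest.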

Experiment: HEK293T cytotoxicity, dose response, cytotoxicity control for miR-122 modulator project, cell-based, activator set, cherry-pick (AID 720690);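 note: 0% = neutral control wells and -100% = MG132 cytotoxic control wells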
Details: HEK293T viability, CellTiter-Glo luminescence, 48 h; series mostly up to 26 µM; activity change, negative = cytotoxicity: at the top concentration

SMILES | activity change, negative = cytotoxicity
COc1ccc(CNCCC(c2ccc(OC)cc2)c2ccccc2OC)cc1 (configuration not stated) | -48.3%
COc1ccc(S(=O)(=O)N(C)C[C@@H]2Oc3ncc(/C=C/c4ccccc4)cc3C(=O)N([C@@H](C)CO)C[C@@H]2C)cc1 | -17.3%
CC(C)C(=O)Nc1ccc2c(c1)C(=O)N(C)[C@@H]1CC[C@H](CC(=O)NCC3CC3)O[C@H]1CO2 | 9.2% [at 23.5 µM]
CCOc1ccc(CCNC(=O)C2CCN(S(=O)(=O)N3CCC(C)CC3)CC2)cc1OCC | 23%
CCN(C[C@H]1N[C@@H](CO)[C@@H]1c1ccc(C2=CCCC2)cc1)C(=O)c1ccncc1 | -36.7%
O=C(Cc1cccnc1)N1[C@@H](CO)[C@@H]2c3ccccc3NC[C@@H]21 | -12.6%
O=C(CSc1nc2ccccc2s1)N1CCOCC1 | -6.56%
CSc1cccc(NS(=O)(=O)c2ccccc2)c1 | -0.1%
COc1ccc(-c2ccc3c(c2)O[C@H](CN(C)C(=O)Nc2ccccc2F)[C@H](C)CN([C@@H](C)CO)S3(=O)=O)cc1 | -12.4%
C[C@H]1CN([C@@H](C)CO)C(=O)c2cc(-c3ccc(C#N)cc3)cnc2O[C@H]1CN(C)C(=O)Nc1ccc(C(F)(F)F)cc1 | -12.8%
O=C(Nc1ccccc1F)N1C[C@H]2[C@@H](c3ccccc31)[C@@H](CO)N2C(=O)C1CC1 | -1.84%
Cc1nn(C)cc1NC(=O)C[C@H]1CC[C@@H]2[C@H](COc3ccc(NC(=O)Nc4cccc(Cl)c4)cc3C(=O)N2C)O1 | 3.12%
CN1C(=O)c2cc(NS(C)(=O)=O)ccc2OC[C@@H]2O[C@H](CC(=O)O)CC[C@H]21 | -4.45% [at 23.5 µM]
COCC(=O)N(C)C[C@H]1Oc2cc(-c3ccccc3F)ccc2S(=O)(=O)N([C@H](C)CO)C[C@H]1C | -9.46%
CCCCc1cc(=O)oc2cc(C)cc(OC(C)C(=O)O)c12 (configuration not stated) | -8.47%
Cc1ccc(-c2ccc3c(c2)O[C@H](CN(C)Cc2cncnc2)[C@H](C)CN([C@@H](C)CO)S3(=O)=O)cc1 | -21.3%
O=C(c1cccnc1)N1C[C@H]2[C@@H](c3ccccc31)[C@H](CO)N2C(=O)Nc1ccccc1 | 0.123%
CCNC(=O)Nc1ccc2c(c1)C(=O)N(C)[C@H]1CC[C@@H](CC(=O)NCCOC)O[C@@H]1CO2 | -0.32%
Clc1ccc(CSc2nnc(-c3ccncc3)o2)c(Cl)c1 | -8.49%

SMILES | activity change, negative = cytotoxicity
CNC(=O)c1nc(C)n(-c2cc(Cl)cc(Cl)c2)n1 | 17.7%
O=C(N/N=C/c1ccco1)c1cccc(N2CCCC2=O)c1 | -1.22%
COC(=O)C[C@@H]1CC[C@@H]2[C@H](COc3ccc(NC(=O)c4cc(F)cc(F)c4)cc3C(=O)N2C)O1 | -17.8%
COCC(=O)N(C[C@@H]1[C@@H](c2ccccc2)[C@@H](CO)N1C(=O)NC(C)C)C(C)C | 8.23%
C/C=C/c1ccc([C@@H]2[C@@H](CO)N(C(=O)Cc3cccnc3)[C@H]2CNC(C)=O)cc1 | -15%
CC(C)NC(=O)N1[C@H](CO)[C@@H](c2ccccc2)[C@@H]1CN(C)C(=O)c1cccnc1 | -0.275%
COCC(=O)N1[C@H](CO)[C@H]2c3ccccc3N(C(=O)C3CC3)C[C@H]21 | -4.49%
Cc1cc(NS(=O)(=O)c2ccc(NC(=O)C(CC(C)C)N3C(=O)c4ccccc4C3=O)cc2)nc(C)n1 (configuration not stated) | 2.02%
CN1C(=O)c2cc(NC(=O)c3ccccc3F)ccc2OC[C@H]2O[C@@H](CC(=O)NCc3ccc4c(c3)OCO4)CC[C@@H]21 | -4.16%
COCC(=O)N(C[C@@H]1[C@@H](c2ccccc2)[C@H](CO)N1C(=O)NC(C)C)C(C)C | 2.09%
CN1C(=O)c2cc(NC(=O)c3cccc(C(F)(F)F)c3)ccc2OC[C@@H]2O[C@@H](CC(=O)NCCN3CCCC3)CC[C@@H]21 | 9.28%
COC(=O)C[C@H]1CC[C@@H]2[C@H](COc3ccc(NC(=O)c4cc(F)cc(F)c4)cc3C(=O)N2C)O1 | 4.97%
COCC(=O)N(C)C[C@H]1Oc2cc(-c3ccc(C#N)cc3)ccc2S(=O)(=O)N([C@H](C)CO)C[C@H]1C | 12.3%
CCNC(=O)C[C@H]1CC[C@@H]2[C@H](COc3ccc(NC(=O)Nc4cccc(OC)c4)cc3C(=O)N2C)O1 | 2.23%
COCC(=O)N1[C@@H](CO)[C@@H]2c3ccccc3N(C(=O)C3CC3)C[C@@H]21 | 0.653%
CCOC(=O)CSc1nnnn1-c1cccc2ccccc12 | 1.77%
O=C(C1CC1)N1C[C@H]2[C@@H](c3ccccc31)[C@H](CO)N2C(=O)c1ccccc1F | 0.81% [at 23.5 µM]
CNC(=O)C[C@@H]1CC[C@H]2[C@@H](COc3ccc(NC(=O)C(C)C)cc3C(=O)N2C)O1 | -2.67%
